Bioassay records as filed in PubChem BioAssay.
Compounds with a hit are over-represented: about 6.3% of the library has one in this group of screens.
RORgamma inh: blocks mouse ROR gamma transcriptional activity | P51450 | Drosophila S2 Gal4-RORgamma UAS-luciferase reporter, 20 h | Potency, µM (highest dose often 53.6 µM), usual class: inhibitors | 5.4% of 310,000 active; further: nearly all actives have a fitted effect of over 60% in size
Target sequence (P51450 whole entry, looked up, the tested form may be a part): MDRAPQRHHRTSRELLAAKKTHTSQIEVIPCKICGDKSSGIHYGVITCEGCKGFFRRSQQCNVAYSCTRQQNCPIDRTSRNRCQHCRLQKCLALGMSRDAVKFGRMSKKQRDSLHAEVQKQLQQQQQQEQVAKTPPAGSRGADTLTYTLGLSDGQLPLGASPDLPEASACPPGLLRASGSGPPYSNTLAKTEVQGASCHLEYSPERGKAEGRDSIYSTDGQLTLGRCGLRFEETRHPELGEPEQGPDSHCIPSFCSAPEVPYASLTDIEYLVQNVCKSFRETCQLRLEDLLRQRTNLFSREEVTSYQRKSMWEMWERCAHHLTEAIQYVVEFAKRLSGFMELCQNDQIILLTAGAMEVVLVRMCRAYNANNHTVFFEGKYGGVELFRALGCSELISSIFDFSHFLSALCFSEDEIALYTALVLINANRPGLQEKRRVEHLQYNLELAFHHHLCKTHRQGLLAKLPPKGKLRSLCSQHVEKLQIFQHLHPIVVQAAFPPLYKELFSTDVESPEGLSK
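ROR gamma transcriptional activity was tracked as Gal4-UAS luciferase output in stably transfected Drosophila Schneider cells, with compound added 1 hr before 700 uM copper sulfate induction and a 20 hr ambient-temperature incubation.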
TGFb SMAD3 inh: blocks TGF-b signaling; 1.2% of 410,000 active; Potency, µM (top dose mostly 46.1 µM), actives largely listed as inhibitors; HepG2 CAGA-GFP TGF-b/SMAD3 reporter, GFP fluorescence, 18 h; TGF-beta stimulated, 500 pg/mL final; further: nearly all actives have a fitted effect of over 65% in size
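First, reporter cells (HEPG2 CAGA-GFP) rested 2 h at 37 degrees C. Next, compounds were pinned in and TGF-beta added to 500 pg/mL final. After 18 h, GFP was imaged per cell and summed per well.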
HepG2 tox: kills HepG2 cells in TGF-b inhibitor counter-screen. HepG2 CAGA-GFP viability, ATP luminescence, 18 h. Potency, µM (series often up to 46.1 µM), most hits filed as cytotoxic. 0.76% of 410,000 active. AID 588856
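HepG2 CAGA-GFP cells (1000/well, DMEM with 1% FBS) received compound, then TGF-beta at 500 pg/mL final, and were incubated 18 hours at 37 degrees C. Viability was read by CellTiter-Glo luminescence. Media-only wells were set as complete cell-killing and DMSO as no toxicity.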
ATXN2 expr inh: reduces ATXN2 reporter expression in HEK-293 cells. 0.72% of 360,000 active. HEK-293 ATXN2-luciferase reporter, luminescence, 24 h. Potency, µM (titrated, usually from 57 µM), hits mostly inhibitors; further: nearly all actives have a fitted effect of over 55% in size
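ATXN2-luciferase reporter cells (luciferase flanked by upstream and downstream ATXN2 gene portions) were treated 24 h at 37 °C with compounds at up to 57 uM. SteadyGlo luminescence gave expression; GF-AFC fluorescence gave viability.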
VP16 counter: Gal4-VP16 reporter inhibition counter-screen; Drosophila S2 Gal4-VP16 UAS-luciferase, luminescence, 20 h; Potency, µM (top dose mostly 53.6 µM), hits mostly inhibitors; 3.5% of 310,000 active; AID 2546;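 further: Gal4-VP16 expression switched on by copper sulfate through the metallothionein promoter; nearly all actives have a fitted effect of over 50% in size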
ATXN viability: cell viability loss in ATXN counter-screen | S2 cells (HEK-293 line with an ATXN2-luciferase reporter) viability, CellTiter-Fluor protease fluorescence, 24 h | Potency, µM (series often up to 56.7 µM), most hits filed as cytotoxic | AID 651635 | 0.49% of 400,000 active; further: nearly all actives have a fitted effect of over 40% in size
A number is an active result; - = inactive; ? = inconclusive; . = not tested or not shown; ! = not active in a repeat; [ ] = another dose, or the depositor's remark. The call rests on the fitted dose curve; in most records, active means well fitted curve in the direction sought with a large enough effect; inconclusive means small, poorly fitted or top-dose-only effect, or another doubt; inactive means no such curve, though single readings can be large; an effect the other way counts as inactive or inconclusive.

SMILES	RORgamma inh	TGFb SMAD3 inh	HepG2 tox	ATXN2 expr inh	VP16 counter	ATXN viability
CC(=O)OCC1(C)CN(c2ccccc2)N(C(C)=O)C1=O (configuration not stated)	-	-	-	.	-	-
COCCN1CCN(C(=O)c2cnn(-c3nccc(-c4ccco4)n3)c2C(C)C)CC1	.	.	.	.	.	-
C#CCCCCCCCCCCCC(=O)CC(O)COC(C)=O (configuration not stated)	-	.	.	.	-	.
Cc1ccsc1C(=O)Nc1ccccc1N1CCCC1	.	-	-	-	.	-
COc1ccc(Oc2ncc3nc(-c4cn(C)c5ccccc45)c(=O)n(C4CC4)c3n2)cc1	-	.	.	.	-	.
CCOc1ccc(-c2nnc(NC(=O)C3CCCC3)o2)cc1	8.91µM	-	-	-	?	-
COc1ccccc1S(=O)(=O)N(C)C[C@@H]1OCc2cn(nn2)CCCC(=O)N([C@H](C)CO)C[C@H]1C	.	-	-	-	.	-
CC1(C(=O)NS(=O)(=O)c2ccccc2)CCN1C(=O)CC(c1ccccc1)c1ccccc1 (configuration not stated)	.	-	-	-	.	-
CCCCc1n[nH]c(=S)n1Cc1ccccc1	4µM	-	-	.	16µM	-
CCNC(=S)NS(=O)(=O)c1ccc(C)cc1	?	-	-	-	?	-
O=C(N/N=C/c1ccc2cccc(OCc3ccccc3)c2n1)c1ccc(Cl)cc1	?	-	-	-	-	?
CC#C[C@]1(O)CC[C@H]2[C@@H]3CCC4=CC(=O)CCC4=C3[C@@H](c3ccc(N(C)C)cc3)C[C@@]21C	?	-	-	15µM!	-	-
Cc1ccc(C2CC(c3cccs3)=NN2C(=O)CCl)cc1 (configuration not stated)	17.8µM	?	-	?	?	.
CC(C)C[C@H](NC(=O)c1[nH]cnc1C(=O)N[C@@H](C)C(=O)OC(C)(C)C)C(=O)OC(C)(C)C	6.3µM	?	11µM	-	?	.
CCOc1ccc(NC(=O)Cn2c(=O)n(-c3ccccc3)c(=O)c3ccc(C(=O)NCc4ccc5c(c4)OCO5)cc32)cc1	.	?	-	-	.	-
CCOc1ccccc1CNC(=O)CCC(=O)N1CCSc2ccccc21	.	?	-	.	.	.
CCN(CC)CC(=O)Nc1sc(C)cc1C(=O)c1ccc(C)cc1	3.2µM	?	-	-	6.3µM	-
COc1ccc(CCNc2nc(C)nc3c2oc2ccccc23)cc1OC	-	-	-	?	-	-
O=C(CCc1ccccc1O)N/N=C/c1ccc(Sc2cccc3cccnc23)o1	?	14µM	-	-	-	?
Cc1ccc(C(=O)N2CCc3cc(CNC(=O)CCc4ccccc4)ccc32)cc1	.	?	-	.	.	.
N#Cc1c(-c2ccc(Cl)cc2)n(O)c2ccccc12	.	?	-	-	.	?
COC(=O)C1=C(C)N(Cc2ccccc2)C(=NCCc2ccccn2)N[C@H]1c1cccc(C(F)(F)F)c1	?	?	-	35µM	-	?
COc1ccc(C=C2CS(=O)(=O)CC(=Cc3ccc(OC)cc3)C2=O)cc1	.	5.01µM	-	.	.	?
CCCC[C@]12Cc3c(ccc4ccccc34)C(O1)C1=C(O2)C(=O)c2ccccc2C1=O	-[10 µM]	.	.	.	-[10 µM]	.
CC(C)NC(=O)c1onc(CSc2ccc(C(C)C)cc2)c1C(=O)O	?	-	-	-	20µM	-
SMILES	RORgamma inh	TGFb SMAD3 inh	HepG2 tox	ATXN2 expr inh	VP16 counter	ATXN viability
COc1cc2c(NC3CCN(C)CC3)nc(N3CCCCC3)nc2cc1OCCCN(C)C	.	10µM	-	.	.	.
Cc1cccc(NC(=S)Nc2cccc(C)n2)n1	?	-	-	-	6.3µM	-
CC1=C(C(=O)N2CCN(c3cccc(Cl)c3)CC2)C2(CCCCC2)OC1=O	.	?	-	-	.	-
CC(C)c1nnc(NC(=O)c2nc(S(=O)(=O)Cc3ccc(F)cc3)ncc2Cl)s1	11.2µM	?	-	-	?	?
CCN(CC(=O)NC(=O)NCc1ccco1)Cc1nc2ccccc2c(=O)[nH]1	0.562µM	-	-	-	1.12µM	-
CCN1CCN(CCNC(=O)c2ccc(/C=C3\Sc4ccccc4N(Cc4ccccc4F)C3=O)cc2)CC1	?	?	14µM	?	?	-
CC(=O)c1ccc(-c2cnc3c(NC=O)cc(-c4cccc(C(=O)N(C)C)c4)cn23)cc1	.	-	-	-	.	-
CCOC(=O)c1ccc(S(=O)(=O)Nc2nc3cc(S(=O)(=O)NC4=NCCCCC4)ccc3s2)cc1	14µM	-	-	-	?	-
Cc1ccccc1NC(=S)N(Cc1cccs1)C1CCCC1	?	-	-	-	?	-
C=CC[C@@H](CC(=O)NCCO)C(=O)NCCOC(=O)[C@@H](CC=C)Cc1ccc(F)cc1	.	-	-	-	.	-
CC1CCCC(n2c(=S)[nH]c3ccccc3c2=O)C1C (configuration not stated)	0.282µM	14.1µM	-	-	0.631µM	?
CCn1cc(/C=N\NC(=O)c2ccc(Cl)cc2)cn1	11.2µM	-	-	-	-	-
COc1ccc(O)c(/C=N/NC(=S)Nc2cccnc2)c1	6.3µM	?	-	.	-	-
COc1ccc(-c2nnn(CCC(=O)O)n2)cc1	2.24µM	-	-	-	-	-
COc1ccc(C)cc1Nc1n[n+](-c2ccccc2)c(-c2c(OC)ccc3ccccc23)s1	.	?	-	?	.	.
CN(Cc1nc2ccccc2c(=O)[nH]1)Cc1nc2ccsc2c(=O)[nH]1	0.398µM	-	-	-	5.01µM	-
CC(C)CC(=O)Nc1ccc(S(=O)(=O)Nc2cc3c(cc2N2CCOCC2)n(C)c(=O)c(=O)n3C)cc1	.	?	-	-	.	-
COc1ccc(OCC(=O)N/N=C/c2cccc3cccnc23)cc1	.	-	-	?	.	-
Cc1cccc(NC(=S)N2CCN(c3ccc(F)cc3)CC2)c1	8.9µM	-	-	-	?	-
CN1CCC(Nc2ncc3ncnc(Nc4ccc(F)c(Cl)c4)c3n2)CC1	-	.	.	28µM	-	?
NC(N)=Nc1nc(-c2ccccc2)c2cc(F)ccc2n1	-	?	-	?	-	5.6µM
CCCCc1c(-c2ccccc2OC)ncn1CCc1cccc(OC)c1	.	.	.	?	.	32µM
CCOC(=O)C1CCCN(CC(=O)Nc2cc(C)cc(C)c2)C1 (configuration not stated)	-	?	-	-	-	-
CC(=O)c1sc(Nc2nc3ccc(F)cc3s2)nc1C	3.2µM	?	-	-	11µM	-
